Test systems include SR leukemia; RPMI-8226 leukemia; OVCAR-8 ovarian; OVCAR-5 ovarian; OVCAR-4 ovarian; IGROV1 ovarian; OVCAR-3 ovarian; HS 578T breast; NCI/ADR-RES ovarian; T-47D breast; BT-549 breast; MDA-MB-435 melanoma; SW-620 colon; MCF7 breast; HCT-116 colon; HCC-2998 colon; KM12 colon; SK-OV-3 ovarian.
What all share (test): NCI-60 one-dose screen, 48 h (100 = growth as untreated, 0 = no growth, -100 = all killed)
Holding throughout (conditions): 10 µM unless noted

Compounds without any hit were thinned out: in the full panel of roughly 83,000, 20% have a hit.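 Treatment: one concentration, 48 hours, 96-well format. Scoring: percent growth, with anything below 10 considered active.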 Unmarked numbers belong to inactive results. Calls of active or inactive are those of the source.

Take `Cc1ccccc1-c1nc(C(Cl)Cl)nc2cc(-c3ccccc3)nn12`: the growth in the experiment with SR leukemia was 50.2%; in the experiment with RPMI-8226 leukemia, 61.6%; in the experiment on OVCAR-8 ovarian, 86.9%; in the experiment with OVCAR-5 ovarian, 96.4%; in the experiment on OVCAR-4 ovarian, 77.5%; in the experiment with IGROV1 ovarian it was 59.9%. Further, the growth is 28.3% in the experiment with OVCAR-3 ovarian; 70% in the experiment on HS 578T breast; 65.3% in the experiment on NCI/ADR-RES ovarian; 40.1% in the experiment on T-47D breast; 92.9% in the experiment on BT-549 breast; 56.6% in the experiment with MDA-MB-435 melanoma. For the same molecule, the growth in the experiment on SW-620 colon is 53.5%; in the experiment on MCF7 breast it was 64%; with HCT-116 colon, 55%; in the experiment on HCC-2998 colon, 69.2%; in the experiment on KM12 colon it was 36.5%.
Take `CC(=O)c1c(C)[nH]c(-c2nc3ccc(N4CCN(C)CC4)cc3[nH]2)c1-c1ccc2c(c1)OCCO2`: the growth was 46.2% with SR leukemia; 7.78% (active) with RPMI-8226 leukemia; 48.2% in the experiment with OVCAR-8 ovarian; 46.4% in the experiment on OVCAR-5 ovarian; 43% in the experiment on OVCAR-4 ovarian; 23% in the experiment on IGROV1 ovarian. In addition, the growth in the experiment on OVCAR-3 ovarian is 46%; with HS 578T breast it was 30.1%; in the experiment on NCI/ADR-RES ovarian it was 53%; in the experiment with T-47D breast, 37.7%; in the experiment with BT-549 breast, 63%; in the experiment on MDA-MB-435 melanoma it was 34.9%. Besides, the growth in the experiment with SW-620 colon was 59.7%; in the experiment on MCF7 breast it was 10.5%; in the experiment on HCT-116 colon it was 32.1%; with HCC-2998 colon, 45%; in the experiment with KM12 colon it was 48.9%.
Take `N#C/C(=C\c1ccc(-c2cccc(C(F)(F)F)c2)o1)c1nc(-c2ccco2)cs1`: the growth in the experiment with SR leukemia is 99.6%; with RPMI-8226 leukemia, 45.8%; in the experiment on OVCAR-8 ovarian it was 99.8%; with OVCAR-5 ovarian, 60.2%; with OVCAR-4 ovarian it was 16.8%; with SK-OV-3 ovarian, 112%. For the same molecule, the growth in the experiment on OVCAR-3 ovarian was 100%; in the experiment on HS 578T breast it was 102%; in the experiment on NCI/ADR-RES ovarian, 97.1%; with T-47D breast it was -17.6% (active); in the experiment with BT-549 breast it was 97%; with MDA-MB-435 melanoma, 102%. The growth in the experiment with SW-620 colon was 104%; in the experiment with MCF7 breast it was 22.4%; with HCT-116 colon it was 91.7%; with HCC-2998 colon, 29.5%; with KM12 colon, 65.5%.
For `OCCNc1nc(Nc2ccc(Cl)c(Cl)c2)nc2ccccc12`, the growth with SR leukemia was 3.46% (active); in the experiment on RPMI-8226 leukemia, 30.7%; with OVCAR-8 ovarian, 37.5%; in the experiment with OVCAR-5 ovarian, 78.3%; in the experiment with OVCAR-4 ovarian, 44.8%; with SK-OV-3 ovarian it was 62.8%. For the same molecule, the growth in the experiment on OVCAR-3 ovarian is 48.2%; in the experiment with HS 578T breast, 53.3%; with T-47D breast, 67.9%; in the experiment on BT-549 breast it was 77.8%; in the experiment with MDA-MB-435 melanoma, 50%; with SW-620 colon it was 28.6%. Moreover, the growth in the experiment on MCF7 breast is 30.3%; in the experiment with HCT-116 colon, 29.7%; in the experiment on HCC-2998 colon, -37.9% (active); in the experiment with KM12 colon, 35.5%.
Take `COc1cc2c(cc1-c1c(C)noc1C)ncc1nc(C3CCC(F)(F)CC3)n([C@@H](C)COC(F)F)c12`: the growth in the experiment with SR leukemia is 24.7%; with RPMI-8226 leukemia, 17.3%; in the experiment on OVCAR-8 ovarian, 46.1%; in the experiment on OVCAR-5 ovarian, 61.9%; in the experiment on OVCAR-4 ovarian, 43.2%; in the experiment with IGROV1 ovarian, 48.9%. Besides, the growth was 39% in the experiment on OVCAR-3 ovarian; 8.57% (active) in the experiment with HS 578T breast; 40.8% in the experiment on NCI/ADR-RES ovarian; 29.2% with T-47D breast; 56.3% in the experiment on BT-549 breast; 36.5% in the experiment with MDA-MB-435 melanoma. Also, the growth with SW-620 colon is 62.5%; in the experiment with MCF7 breast it was 13.6%; with HCT-116 colon it was 34.1%; with HCC-2998 colon, 52.3%; with KM12 colon, 41.8%.
For the molecule `O=[N+]([O-])c1cc(S(=O)(=O)c2ccc(F)c([N+](=O)[O-])c2)ccc1F`, the growth with SR leukemia is 9.57% (active); in the experiment on RPMI-8226 leukemia, 6.35% (active); in the experiment with OVCAR-8 ovarian it was 80.9%; with OVCAR-5 ovarian, 122%; with OVCAR-4 ovarian it was 112%; in the experiment with SK-OV-3 ovarian, 117%. Also, the growth was 101% in the experiment with OVCAR-3 ovarian; 80.6% in the experiment on HS 578T breast; 108% in the experiment on NCI/ADR-RES ovarian; 95.8% in the experiment on T-47D breast; 107% in the experiment on BT-549 breast; 103% in the experiment on MDA-MB-435 melanoma. In addition, the growth is 48% with SW-620 colon, 58.5% in the experiment with MCF7 breast, 112% in the experiment with HCC-2998 colon and 80.2% with KM12 colon.
For the molecule `CC(=O)O[C@H]1CC[C@]2(C)[C@H]3CC=C4[C@@H]5[C@H](C)[C@@H](C)CC[C@]5(C(=O)NCCNCCNCCN)CC[C@@]4(C)[C@]3(C)CC[C@H]2C1(C)C`, the growth is -5.48% (active) in the experiment on SR leukemia; 42.3% with RPMI-8226 leukemia; 96% in the experiment with OVCAR-8 ovarian; 96.1% in the experiment with OVCAR-5 ovarian; 95.2% in the experiment on OVCAR-4 ovarian; 57% in the experiment on IGROV1 ovarian. Further, the growth was 89.8% with OVCAR-3 ovarian; 95.4% in the experiment on HS 578T breast; 89.8% in the experiment with NCI/ADR-RES ovarian; 63.8% with T-47D breast; 93.7% in the experiment with BT-549 breast; 83% in the experiment on MDA-MB-435 melanoma. For the same molecule, the growth was 87.3% in the experiment on SW-620 colon; 58.1% in the experiment with MCF7 breast; 62.3% in the experiment with HCT-116 colon; 80% with HCC-2998 colon; 86.2% in the experiment with KM12 colon.
Turning to `O=C1Nc2ccccc2/C1=C/c1cn(CCCn2c3ccccc3c(=O)c3ccccc32)c2ccccc12`, the growth was 84% with SR leukemia; 90% in the experiment with RPMI-8226 leukemia; 85% with OVCAR-8 ovarian; 103% in the experiment on OVCAR-5 ovarian; 88.1% in the experiment on OVCAR-4 ovarian; 45.8% in the experiment with IGROV1 ovarian. Further, the growth with OVCAR-3 ovarian is 84.9%; in the experiment on HS 578T breast it was 85.2%; in the experiment with NCI/ADR-RES ovarian it was 90.3%; in the experiment with T-47D breast, 74.1%; in the experiment on BT-549 breast it was 84.6%; in the experiment with MDA-MB-435 melanoma, 94.6%. For the same molecule, the growth is 98.4% in the experiment on SW-620 colon; 47.3% in the experiment on MCF7 breast; 87% in the experiment with HCT-116 colon; 96.3% in the experiment on HCC-2998 colon; 88.3% with KM12 colon.
